Experimental data taken from PubChem BioAssay AID1347076 (National Center for Advancing Translational Sciences (NCATS), 2019).
Screen size: about 400,000 compounds; about 13,000 (3.2%) were called active. Not shown: some 18% with an inconclusive outcome. The call rests on the fitted dose curve; in most records, active means well fitted cell-killing curve with a large enough effect; inconclusive means small, poorly fitted or top-dose-only effect, or effect the other way; inactive means flat fitted curve, though single readings scatter. Shown is part of a subset that was picked to be rich in actives. A call without a number means that no potency is given here.

experiment: qHTS assay for MDR1-selective chemotherapeutics: Primary screen using the drug-selected MDR subline cells KB-V1; conditions: KB-V1 MDR cells viability, CellTiter-Glo, 72 h; series mostly up to 46.1 µM; further: nearly all actives have a fitted effect of over 60% in size
In short: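 Potencies derive from concentration-effect curves fitted to normalized luminescence (CellTiter-Glo) of KB-V1 cells treated for 72 h at 37 degrees C in phenol-red-free DMEM containing 10% FBS.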
Potency means the concentration at half of the fitted maximal effect.

| Structure (SMILES) | Potency |
| --- | --- |
| COc1ccc(CNC(=O)[C@H](Cc2c[nH]c3ccccc23)NC(C)=O)cc1OC | inactive |
| N#Cc1ccc(C2N=C(c3ccccc3)NO2)cc1 (configuration not stated) | 18.4 µM (active) |
| COc1ccc(-n2nnnc2SCc2nc(N)nc(N3CCOCC3)n2)cc1 | inactive |
| Brc1ccc(-c2noc(-c3ccccc3)n2)o1 | inactive |
| O=C(c1cc(-c2ccc(F)cc2)on1)N1CCN(c2ccc(F)cc2)CC1 | inactive |
| COc1ccc(C2C(=O)N(C3CCCCC3)CC(=O)N2Cc2ccccc2Cl)cc1OC (configuration not stated) | inactive |
| COc1cc(OC)c(C(=O)Nc2ccc(N(C)C)cc2)cc1OC | inactive |
| CCCCC(=O)N/N=C(\C)CC(=O)Nc1cc(Cl)ccc1OC | inactive |
| CC1CCC2(CC1)NC(=O)N(CC(=O)NCc1ccco1)C2=O (configuration not stated) | inactive |
| COc1cc(CN2CCCN(C)CC2)c([N+](=O)[O-])cc1OC | inactive |
| CC(NC(=O)Cn1cc(C(F)(F)F)cc(Cl)c1=O)c1ccccc1 (configuration not stated) | inactive |
| O=C(CCC(=O)N1CCN(S(=O)(=O)c2ccccc2)CC1)NC1CCCc2ccccc21 (configuration not stated) | inactive |
| CN1OC[C@@H]2CN(C(=O)C(C)(C)C)[C@H](c3ccc(-n4ccnc4)cc3)C[C@@H]21 | inactive |
| COc1ccc(NC(=O)C2(C)Cc3c(-c4cccc(NC(C)=O)c4)ccnc3O2)cc1OC (configuration not stated) | inactive |
| COc1ccc(OCCn2cc(C(=O)C3CCCCC3)c3ccccc32)cc1 | inactive |
| Cc1nnc(NC(=O)CSc2nccn2-c2cccc(C)c2C)s1 | 9.2 µM (active) |
| Cc1ccc(Nc2nnc(SCC(=O)c3cc4ccccc4o3)s2)cc1C | 20.6 µM (active) |
| Cc1nccn1-c1ccc(NC(=O)[C@H]2O[C@@H](n3cnc4c(N)ncnc43)[C@H](O)[C@@H]2O)cc1 | inactive |
| COc1cccc(Cn2c(SCc3ccc(C(=O)N4CCC(C)CC4)cc3)nc3ccncc32)c1 | inactive |
| COc1ccc(NC(C)=O)cc1NC(=O)CN1CCN(c2ccc(F)cc2)CC1 | inactive |
| Cc1c(NS(=O)(=O)c2cccc(C(=O)Nc3ccc(SC(F)F)cc3)c2)c(=O)n(-c2ccccc2)n1C | 5.17 µM (active) |

| Structure (SMILES) | Potency |
| --- | --- |
| Cn1nnc2c(N3CCN(c4ccccc4)CC3)ncnc21 | inactive |
| O=C(Nc1ccc(Cl)cc1)c1csc([C@H]2C[C@H](O)[C@@H](CO)O2)n1 | inactive |
| O=C(NC(c1ccco1)c1cc(Cl)c2cccnc2c1O)c1ccccc1 (configuration not stated) | inactive |
| Nc1cccc(-c2cncc(N3CCN(Cc4ccccn4)CC3)n2)c1 | inactive |
| COc1ccc2nc(-c3ccccn3)ccc2c1 | inactive |
| COC(=O)N(C)C[C@@H]1OCc2cnnn2CCCC(=O)N([C@@H](C)CO)C[C@@H]1C | inactive |
| COc1ccc(CNC(=O)c2cc3c(-c4ccccc4F)nn(C)c3s2)c(OC)c1 | inactive |
| CSc1ccc(CN2CCC2(C)C(=O)NCc2ccccc2Br)cc1 (configuration not stated) | inactive |
| NCCCNC(=S)NCCCN(Cc1ccc(Cl)cc1)c1ccc(Br)cn1 | inactive |
| Cc1cccc(-n2c(=O)c3c(C)c(C)sc3n(CC(N)=O)c2=O)c1 | inactive |
| COc1cccc(C(=O)OCC(=O)c2[nH]c(C)c(C(C)=O)c2C)c1 | inactive |
| Cc1ccc(C(C)(C)C)c(OCCCCN2CCCC2)c1 | 20.6 µM (active) |
| CCNC(=O)CC1C(=O)N(c2ccc(F)cc2)C(=O)N1Cc1cccs1 (configuration not stated) | inactive |
| CCCS(=O)(=O)NC(=O)C1(C)CCCN(C(=O)c2cc(C)on2)C1 (configuration not stated) | inactive |
| CCCCOC(=O)/C(C#N)=C/c1ccc(-c2cccc(C(F)(F)F)c2)o1 | inactive |
| O=S1(=O)CC(N2CCN(Cc3ccccc3F)CC2)CN1Cc1cn(Cc2cccc(C(F)(F)F)c2)nn1 (configuration not stated) | inactive |
| O=C(NCc1cccnc1)c1cccnc1Sc1ccc(Cl)cc1 | 18.4 µM (active) |
| O=[N+]([O-])c1ccc(C(S(=O)(=O)Cc2ccccc2)S(=O)(=O)Cc2ccccc2)cc1 | inactive |
| Cc1ccc(S(=O)(=O)N(C)C)cc1NC(=O)COC(=O)/C=C/c1cccs1 | inactive |
| N#Cc1ccc(C(=O)Nc2nc(-c3cccs3)c(C(=O)C(F)(F)F)s2)cc1 | 13 µM (active) |
| COc1ccc(S(=O)(=O)N2CCN(CC(=O)N3CCNC3=O)CC2)cc1OC | inactive |

| Structure (SMILES) | Potency |
| --- | --- |
| Oc1cccc(/C=N/Nc2ccc(Cl)nn2)c1O | inactive |
| CCCCn1nnnc1C(c1ccccc1)N1CCN(c2ccccc2OC)CC1 (configuration not stated) | inactive |
| CC(C)N1C(=O)c2ccccc2NC(=O)C1C(=O)NCc1cccs1 (configuration not stated) | inactive |
| CCCS(=O)(=O)NC(=O)C1(C)CCCN(C(=O)c2cccs2)C1 (configuration not stated) | inactive |
| Cc1ccccc1OCCOc1ccc([N+](=O)[O-])cc1/C=N/n1cnnc1 | 8.2 µM (active) |
| Cc1cccc2cc(CN(Cc3cccs3)C(c3nnnn3C3CCCC3)C(C)C)c(=O)[nH]c12 (configuration not stated) | inactive |
| Nc1cc(C(=O)N2CCN(c3ccccc3Cl)CC2)ccc1N1CC2CC(C1)c1cccc(=O)n1C2 (configuration not stated) | inactive |
| Cc1cc(Br)ccc1NC(=O)CCCOc1cc(=O)n(C)c2ccccc12 | inactive |
| Cc1ccc(NC(=O)CC2C(=O)N(Cc3ccccc3)C(=S)N2NC(=O)c2cccc(F)c2)c(C)c1 (configuration not stated) | 4.11 µM (active) |
| CCOc1ccc(CNC(=O)c2ccc3nc(CC)c(CC)nc3c2)cc1OC | inactive |
| O=C(CCCN1C(=O)C(c2ccccc2)Oc2cccnc21)Nc1ccccc1Br (configuration not stated) | inactive |
| COc1ccc(-c2cnc3c(c2)C(=O)N([C@H](C)CO)C[C@@H](C)[C@H](CN(C)Cc2ccccc2)O3)cc1 | inactive |
| CCCNC(=O)C1(C)CCCN(C(=O)c2oc3ccccc3c2C)C1 (configuration not stated) | inactive |
| CCN(CCCNC(=O)c1cc(Nc2ccc(OC)cc2)nc2ccccc12)c1cccc(C)c1 | inactive |
| CC1CCN(c2nc3ccc(C(=O)N4CCN(c5ccccc5)CC4)cc3s2)CC1 | inactive |
| CCOC(=O)N1CCN(C(=O)CN(c2ccc(C)c(C)c2)S(=O)(=O)c2ccccc2)CC1 | 1.16 µM (active) |
| O=C(Nc1cccc2c1CCCC2)C1CCN(C(=O)NC2CCCCC2)CC1 | 13 µM (active) |
| Cc1ccc(OCCOc2cccc(/C=N/NC(N)=O)c2)cc1 | inactive |
| O=C(Nc1ccc2c(c1)OCCO2)C(C1CC1)N1CCC(Cc2ccccc2)CC1 (configuration not stated) | inactive |
| O=C(CCCn1c(SCC(=O)c2ccc(F)cc2)nc2ccccc2c1=O)NCc1ccco1 | 5.8 µM (active) |
